Source: PubChem BioAssay (The Scripps Research Institute Molecular Screening Center)
The list is not random: actives were taken first. Their share in the collection is about 1.3%.
LYPLA2 inh: blocks human lysophospholipase 2, a PME1 counter-screen; recombinant LYPLA2, FP-Rh probe fluorescence polarization; inhibition, % at 5.9 µM; hit rate 0.38% among 320,000; AID 2177;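 active = inhibition above the screen-wide mean plus 3 SD, limit set per campaign, cut at about 26% in these data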
ZTA DNA inh: ZTA (EBV) inhibition in EBNA-1 counter-screen. inhibition, % at 11 µM. ZTA-DNA binding, fluorescence polarization. hit rate 0.15% among 320,000; in the data active = inhibition above about 33%
EBNA-1 inh: blocks EBNA-1 binding to DNA. EBNA-1 DNA binding, fluorescence polarization. inhibition, % at 14.8 µM. hit rate 0.34% among 300,000. AID 1950; in the data active = inhibition above about 28%
LYPLA1 counter: counter-screen for PME1 inhibitors: inhibitors of human LYPLA1; O75608; recombinant LYPLA1, FP-Rh probe fluorescence polarization; inhibition, % at 5.9 µM; hit rate 0.16% among 320,000; AID 2174;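 active = inhibition above the mean of all tested compounds plus 3 SD, set per campaign, cut at about 14% in these data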;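 note: inhibitors block serine hydrolase probe labeling of LYPLA1 so polarization falls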
PREPL inhibitor: inhibitors of human prolyl oligopeptidase-like enzyme PREPL; inhibition, % at 5.96 µM; recombinant PREPL, fluorescence polarization activity-based probe; Q4J6C6; hit rate 0.68% among 320,000; in the data active = inhibition above about 43%
Target sequence (Q4J6C6 whole entry, looked up): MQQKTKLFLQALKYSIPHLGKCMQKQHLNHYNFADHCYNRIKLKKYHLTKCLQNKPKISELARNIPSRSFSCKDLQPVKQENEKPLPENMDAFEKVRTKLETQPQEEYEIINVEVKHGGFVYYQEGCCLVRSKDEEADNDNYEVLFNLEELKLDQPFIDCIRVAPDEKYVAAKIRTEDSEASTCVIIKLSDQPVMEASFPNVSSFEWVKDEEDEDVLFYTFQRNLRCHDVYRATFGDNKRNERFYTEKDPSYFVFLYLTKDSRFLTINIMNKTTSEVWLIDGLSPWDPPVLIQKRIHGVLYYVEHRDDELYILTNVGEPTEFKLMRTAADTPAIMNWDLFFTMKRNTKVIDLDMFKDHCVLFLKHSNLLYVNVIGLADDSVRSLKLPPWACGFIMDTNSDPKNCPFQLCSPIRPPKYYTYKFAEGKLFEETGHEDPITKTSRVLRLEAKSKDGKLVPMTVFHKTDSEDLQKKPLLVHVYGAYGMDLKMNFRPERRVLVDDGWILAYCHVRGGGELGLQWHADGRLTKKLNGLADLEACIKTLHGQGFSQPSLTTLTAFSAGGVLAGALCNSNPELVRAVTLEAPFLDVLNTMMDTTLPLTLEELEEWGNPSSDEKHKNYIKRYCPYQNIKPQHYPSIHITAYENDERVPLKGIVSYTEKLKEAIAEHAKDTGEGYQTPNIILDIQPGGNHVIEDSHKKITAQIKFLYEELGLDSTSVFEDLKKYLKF
Of the large screens only hits and unclear results are named; the others gave an inactive call.

Nc1ccc2nc(N3CCOCC3)sc2c1	PREPL inhibitor 46
COc1cccc(-c2csc(N3CCN(CC(=O)Nc4ccc5c(c4)OCO5)CC3)n2)c1	PREPL inhibitor 54.6
CCc1ccccc1NC(=S)N(CCCN1CCOCC1)Cc1ccccn1	ZTA DNA inh 81.8
CC(C)(C)OC(=O)NCCCC1=CC2=CC(=O)C(C)(OC(=O)c3ccc(Cl)nc3)C(=O)C2=CO1 (stereo not drawn)	LYPLA1 counter 17.9
Cc1ccc(Nc2nc(-c3ccccc3)c(CC(=O)O)s2)cc1	PREPL inhibitor 57.7
COCCCNC(=O)Cn1cnc2c(OCc3ccccc3)ncnc21	none (no result: LYPLA2 inh, ZTA DNA inh, EBNA-1 inh, LYPLA1 counter)
O=[N+]([O-])c1cc(Br)c(O)c(C=Nc2ccc(N3CCOCC3)cc2)c1	ZTA DNA inh 127, EBNA-1 inh 57
COc1cc(CNCc2ccccn2)ccc1OCc1ccc(Cl)c(Cl)c1	PREPL inhibitor 49
Cc1ccc(-n2nnnc2SCC(=O)c2cc(C)n(CC3CCCO3)c2C)cc1 (stereo not drawn)	EBNA-1 inh 101.1
CC1C/C(=C\c2cccnc2)C(=O)/C(=C/c2cccnc2)C1 (stereo not drawn)	ZTA DNA inh 44
CSc1cc(-c2ccco2)oc1C(=O)c1ccco1	none
CCOc1cc(CNc2cccc3ccccc23)cc(Br)c1OCC(=O)NC(C)(C)C	PREPL inhibitor 56.8
O=C1NC2(CCCCCC2)C(=O)N1Cc1cccc([N+](=O)[O-])c1	none
CC(=O)c1ccc(N2CCN(C(=S)Nc3cccc(Cl)c3)CC2)cc1	EBNA-1 inh 56
Nc1cc(Cl)nc(N/N=C/c2c(O)ccc3ccccc23)n1	PREPL inhibitor 43
CC(=O)c1c(C(C)=O)c(C)n(-c2ccc(C(=O)O)cc2)c1C	none
COc1ccccc1C1CCN(C(=O)c2cccc([N+](=O)[O-])c2)CC1	none
COc1ccc(N2CCN(C(=O)c3ccc(COc4ccc5c(C)cc(=O)oc5c4)cc3)CC2)cc1	LYPLA2 inh 63.1
COc1cc(C2NC(=O)NC(C)=C2C(=O)OC(C)C)ccc1OC(=O)c1ccco1 (stereo not drawn)	PREPL inhibitor 79.4
CCCc1c(OCCCOc2ccc(OCC(=O)O)cc2)ccc(C(C)=O)c1O	none
O=C(CN1C(=O)NC2(CCCC2)C1=O)OCCOc1cccc(Br)c1	none
Cc1cc(C)cc(NC(=O)/C(C#N)=C/c2cn(CC(=O)NCc3ccco3)c3ccccc23)c1	EBNA-1 inh 39.8
CCN(CC)c1ccc2c(-c3ccc(S(=O)(=O)O)cc3S(=O)(=O)[O-])c3ccc(=[N+](CC)CC)cc-3oc2c1	ZTA DNA inh active, EBNA-1 inh 200, PREPL inhibitor active
NC1=NC[C@@H](Cc2ccc(O)cc2)N1CCc1cccc(F)c1	none
O=C(C1CCN(c2ccc(N3CCOCC3)nn2)CC1)N1CCN(c2ccc(F)cc2)CC1	PREPL inhibitor 65.2
c1ccc(CCNc2nc(-c3cccnc3)cs2)cc1	PREPL inhibitor 49
CCOC(=O)c1[nH]c2ccc(OC)cc2c1NC(=S)N1CCN(c2ccccc2)CC1	PREPL inhibitor 57.5
Cc1cccc(NC(=O)CN2C(=O)COc3ccc(Cl)cc32)c1	LYPLA2 inh 40
CNS(=O)(=O)c1cccc(C(=O)OCC(=O)N(CCC#N)c2ccccc2)c1	none
N#CNC(=Nc1cccc(F)c1)SCc1ccccc1F	none
CCN1CCN(C(=O)CN(CC)S(=O)(=O)c2ccc3ccccc3c2)CC1	none
CCOc1ccc(C(=O)N/N=C/c2ccc(-c3ccc(S(=O)(=O)Nc4ncccn4)cc3)o2)cc1	none
O=C(COc1ccc(Br)cc1Br)NC(=S)N1CCCc2ccccc21	ZTA DNA inh 42.0
CN(C)CCCN1c2ccccc2Sc2ccccc21	none
N#CCCN1CCN(C2=NC(=O)/C(=C\c3cccs3)S2)CC1	LYPLA2 inh 28.7
CN(CC(=O)O/N=C(\N)c1cccc([N+](=O)[O-])c1)S(=O)(=O)c1ccccc1	none
Cc1ccc(NNC(=O)c2ccno2)c(C)c1	none
COc1ccc(-n2nnnc2SCC(=O)c2cccc(OC)c2)cc1	none
CN(CC(=O)Nc1ccc(F)c(F)c1F)C(=O)C1COc2ccccc2O1 (stereo not drawn)	none (no result: LYPLA2 inh, ZTA DNA inh, EBNA-1 inh, LYPLA1 counter)
O=C(NNc1ccccc1[N+](=O)[O-])Nc1ccc(F)cc1F	none
COCCCNC(=O)c1cc(C)nn1-c1ccccc1	none
CCCCn1c(N)c(N(C)C(=O)c2cn(-c3ccccc3)nc2-c2ccccc2)c(=O)[nH]c1=O	none (no result: EBNA-1 inh)
Cc1ccc(C(=O)O/N=C(\c2ccccc2)c2ccncc2)cc1	PREPL inhibitor 88
Cc1ccc(-c2nnn(CC(=O)Nc3ccc(S(=O)(=O)N4CCC(C)CC4)cc3)n2)cc1	none
COc1cc([C@@H]2c3cc4c(cc3[C@H](O)[C@H]3COC(=O)[C@H]23)OCO4)cc(OC)c1OC	none
N#CC1=C(N)C(C#N)(C#N)[C@H](c2ccoc2)[C@H]2CN(Cc3ccccc3)CC=C12	PREPL inhibitor 52.4
COc1cc([C@@H]2c3cc4c(cc3[C@@H](O)[C@@H](CO)[C@@H]2CO)OCO4)cc(OC)c1O[Si](C)(C)C(C)(C)C	ZTA DNA inh 33.6
Cc1[nH]c2ccccc2c1C(O)CN1CCC2(CC1)OCCO2 (stereo not drawn)	none
COc1cccc(N2CCN(C(=O)Cn3c(=O)oc4ccccc43)CC2)c1	none
O=C(NCCOc1ccccc1)c1cc([N+](=O)[O-])ccc1N1CCOCC1	none (no result: EBNA-1 inh)
C=CCn1c(=NC(=O)c2sc3ccccc3c2Cl)sc2cc(S(N)(=O)=O)ccc21	EBNA-1 inh 31.0
O=C(O)CCCNc1cc(N2CCC3(CC2)OCCO3)c2noc3c2c1C(=O)c1ccccc1-3	ZTA DNA inh 143, EBNA-1 inh 93
CCCCCCC(=O)N1CCC(c2nc3c(nnn3Cc3ccccc3Cl)c(=O)[nH]2)CC1	LYPLA2 inh 38.5
CCOC(=O)Nc1ccccc1C(=O)Nc1cc(C)cc(C)c1	none
O=C1NC(=S)S/C1=C\c1ccc(SCc2ccco2)o1	ZTA DNA inh 92
COC(=O)CCC(=O)OC1(C)C(=O)C2=CN(CCCCO)C(c3ccc(OC)cc3)=CC2=C(Br)C1=O (stereo not drawn)	PREPL inhibitor 55
CCOc1cc(/C=C(\C#N)c2[nH]nc(N)c2C#N)ccc1O	PREPL inhibitor 52
Cc1ccc(C)n1-c1ccc(C(=O)O)cc1	ZTA DNA inh 49.9
CCOC(=O)C1=C(C)NC(=O)NC1c1ccc(OCC(=O)OC)c(OC)c1 (stereo not drawn)	none
Cc1ccc(-n2cnc(N)c2C(=O)c2cccc([N+](=O)[O-])c2)cc1	none
CCc1ccc(NC(=O)CSc2nc(=O)n(CCN(C)C)c3c2CCCC3)cc1	none
